The panel holds about 83,000 compounds, 20% with a hit somewhere; the sample as a whole holds those more often.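 The test compound was applied at a single concentration to cells in 96-well plates for 48 hours, and percent growth was recorded.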 Values without a mark were called inactive. Activity calls are given as the source filed them. Rule for the calls: active = growth percent below 10; inactive = the rest.

Holding throughout (assay): NCI-60 one-dose screen, 48 h (100 = growth as untreated, 0 = no growth, -100 = all killed)
In assay [1] the test system is T-47D breast. Conditions: 10 µM.
Assay [2] deals with BT-549 breast. Conditions: 10 µM.
Assay [3] deals with MDA-MB-435 melanoma. Particulars: 10 µM.
The subject of assay [4] is SW-620 colon. Particulars: 10 µM.
Assay [5] has as its system MCF7 breast. Particulars: 10 µM unless noted.
Assay [6] deals with HCT-116 colon. Particulars: 10 µM.
In assay [7] the test system is KM12 colon. Conditions: 10 µM.
The test system of assay [8] is HCC-2998 colon. Conditions: 10 µM.

Regarding `COCCOCCCl`, the growth in assay [1] was 98.1%; in assay [2], 107%; in assay [3] it was 106%; in assay [4], 101%; in assay [5] it was 100%; in assay [6], 99.7%. Further, the growth in assay [7] is 107%.
Take `CC(=O)OCC1OC(OC2=C(CC=C(C)C)C(=O)c3ccccc3C2=O)C(OC(C)=O)C(OC(C)=O)C1OC(C)=O` (stereo not given): the growth was -61.3% (active) in assay [1]; -6.85% (active) in assay [2]; -17.1% (active) in assay [3]; 11.1% in assay [4]; -60.2% (active) in assay [5]; 1.75% (active) in assay [6]. The growth in assay [8] is 77.9%; in assay [7], 5.15% (active).
`O=[N+]([O-])c1cccc(N=Nc2ccc(O)cc2O)c1`: the growth in assay [1] is 54%; in assay [2], 49.8%; in assay [3], 87.3%; in assay [4] it was 55.7%; in assay [5], 84.3%; in assay [6], 14.3%. In addition, the growth in assay [7] is 90.9%.
`CCN(CC)CCCC(C)Nc1ccnc(/C=C/c2ccc(Cl)cc2)c1` (stereo not given): the growth in assay [1] is -4.4% (active); in assay [2], 29.1%; in assay [3], -53.4% (active); in assay [4] it was -53.2% (active); in assay [5] it was -26.6% (active); in assay [6], -10.5% (active). Moreover, the growth in assay [7] was 25.3%.
On to `O=[N+]([O-])c1ccc(CO)cc1`, for which the growth in assay [1] is 88.3%; in assay [2], 105%; in assay [3] it was 90.3%; in assay [4], 102%; in assay [5] it was 91.1%; in assay [6], 101%. In addition, the growth was 96.1% in assay [8] and 105% in assay [7].
Consider `Nc1nc(OCc2ccccc2)c2[nH]cnc2n1`, for which the growth in assay [1] is 101%; in assay [2], 94.4%; in assay [3], 99.3%; in assay [4], 102%; in assay [5], 95.9%; in assay [6], 95.4%. The figures for the growth in assay [8] and in assay [7] were 104% and 112%, respectively.
For `Oc1ccccc1O`, the growth in assay [1] was 95.2%; in assay [2] it was 96%; in assay [3], 110%; in assay [4], 94.7%; in assay [5], 82.5%; in assay [6] it was 87.6%. In addition, in assay [7], the growth was 86.5%.
Regarding `CCc1nc(N)nc(N)c1-c1ccc(Cl)cc1`, the growth was 100% in assay [1]; 67.7% in assay [2]; 35% in assay [3]; 27.2% in assay [4]; 67.8% in assay [5]; 25.4% in assay [6]. In addition, the growth in assay [7] was 82.5%.
`C[C@]12CC[C@@H]3c4ccc(OCC(=O)O)cc4CC[C@H]3[C@@H]1CCC2=O`: the growth in assay [1] is 114%; in assay [2], 102%; in assay [3], 116%; in assay [4] it was 102%; in assay [5], 130%; in assay [6], 103%. Further, the growth in assay [7] was 105%.
With `CCCCNC1(C#N)CCN(Cc2ccccc2)CC1`, the growth is 17.8% in assay [1]; 107% in assay [2]; 97.5% in assay [3]; 102% in assay [4]; 102% in assay [5]; 98% in assay [6]. Further, the growth in assay [8] was 86.9%; in assay [7], 144%.
Consider `CCOC(=O)Nc1nn[nH]n1`, for which the growth is 113% in assay [1]; 106% in assay [2]; 111% in assay [3]; 90.2% in assay [4]; 103% in assay [5]; 107% in assay [6]. In addition, the growth in assay [7] was 106%.
Take `O=[N+]([O-])c1ccc(O)c(S(=O)(=O)O)c1`: the growth is 96.5% in assay [1]; 128% in assay [2]; 109% in assay [3]; 104% in assay [4]; 102% in assay [5]; 101% in assay [6]. Besides, the growth in assay [7] is 111%.
In the case of `O=C(O)C(Cc1ccccc1)C(=O)O`, the growth was 103% in assay [1]; 99.1% in assay [2]; 111% in assay [3]; 105% in assay [4]; 99.8% in assay [5]; 96.8% in assay [6]. Also, the growth in assay [7] was 107%.
For `Nc1ncnc2[nH]ncc12`, the growth in assay [1] was 6% (active); in assay [2], -32.8% (active); in assay [3] it was 15.2%; in assay [4], 17.5%; in assay [5], 7.48% (active); in assay [6], 5.13% (active). In addition, in assay [7], the growth was 18%.
As for `CCOC(=O)Nc1cc2c(c(N)n1)N=C(c1ccccc1)CO2`, the growth in assay [1] was 72.3%; in assay [2], 49.7%; in assay [3], 4.31% (active); in assay [4], 26.2%; in assay [5], 20.4%; in assay [6] it was 6.32% (active). Besides, the growth was 23.5% in assay [8] and 5.46% (active) in assay [7].
Take `O=c1[nH]n(-c2ccccc2)c(=O)cc1Cl`: the growth in assay [1] was 97.8%; in assay [2] it was 100%; in assay [3], 110%; in assay [4], 102%; in assay [5], 96.8%; in assay [6], 103%. In assay [7], the growth was 112%.
Regarding `O=C(O)c1cccc([N+](=O)[O-])c1O`, the growth is 101% in assay [1]; 93.6% in assay [2]; 101% in assay [3]; 105% in assay [4]; 119% in assay [5]; 98.9% in assay [6]. Moreover, in assay [7], the growth is 110%.
On to `COCCOC(=O)c1ccc(C(C)C)cc1`, for which the growth in assay [1] is 85%; in assay [2], 98.5%; in assay [3], 102%; in assay [4] it was 104%; in assay [5], 95.6%; in assay [6], 100%. Besides, the growth in assay [8] was 103%; in assay [7], 101%.
In the case of `CC(=O)OCCC(C)CCC=C(C)C` (stereo not given), the growth in assay [1] was 98.8%; in assay [2], 102%; in assay [3] it was 102%; in assay [4], 95.4%; in assay [5], 101%; in assay [6], 100%. Moreover, the growth in assay [8] and in assay [7] was 102% in each case.
